Drawing on PubChem BioAssay (NCI), this text covers growth for seven compounds.

What all share (assay): NCI-60 one-dose screen, 48 h (100 = growth as untreated, 0 = no growth, -100 = all killed)
What all share (details): 10 µM unless noted

For assay [1], the system named is NCI-H23 lung.
Assay [2] relates to NCI-H226 lung.
The test system of assay [3] is NCI-H322M lung.
The test system of assay [4] is HOP-62 NSCLC.
Assay [5] has as its system NCI-H460 lung.
The subject of assay [6] is HOP-92 NSCLC.
Assay [7] concerns NCI-H522 lung.
The test system of assay [8] is 786-0 renal.
The subject of assay [9] is COLO 205 colon.
In assay [10] the test system is DU-145 prostate.
Assay [11] has as its system K-562 leukemia.
Assay [12] deals with MALME-3M melanoma.
Assay [13] relates to MDA-MB-231 breast.
Assay [14] concerns RXF 393 renal.
Assay [15] deals with SF-268 CNS.
The test system of assay [16] is SF-295 CNS.
The test system of assay [17] is SF-539 CNS.
The subject of assay [18] is UACC-257 melanoma.
The subject of assay [19] is M14 melanoma.
In assay [20] the test system is A549/ATCC NSCLC.

“And” between values parts separate entries of the source, which are not always exact repeats. Identical values can stand only once. This is part of a sample that, as a whole, favours compounds with a hit. Of some 83,000 tested, about 20% had one in any assay.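 Method: cells in 96-well plates; compound added at one concentration; 48 h incubation; percent growth measured; values under 10 scored active.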 A number with no mark means an inactive call. The source made the active and inactive calls.

For the compound `CCOC(C)=N`, the growth was 105% in assay [1]; 112% in assay [2]; 146% in [3]; 101% in [4]; 114% in assay [5]; 89.7% in assay [6]. The growth in assay [7] was 87.3%; in assay [8] it was 100%; in assay [9], 122%; in assay [10], 118%; in assay [11], 102%; in assay [12] it was 177%. For the same compound, the growth in [13] was 106%; in assay [14], 114%; in [15], 106%; in [16], 121%; in [17], 106%; in assay [18], 104%. Further, the growth in assay [19] was 97.5%.

For `O=[N+]([O-])c1ccc(N2CCN=N2)cc1`, the growth is 99.6% in [1]; 96% in [2]; 88% in [3]; 82.9% in assay [4]; 98.9% in assay [5]; 89% in [6]. For the same compound, the growth in assay [7] was 78.8%; in assay [8] it was 84.8%; in assay [9], 92.7%; in assay [10], 88.2%; in assay [11] it was 63.6%; in assay [12], 106%. In addition, the growth was 80.4% in assay [13]; 109% in [14]; 85.8% in assay [15]; 97.1% in assay [16]; 93.4% in [17]; 91.5% in [18]. Further, the growth in assay [19] was 82.7%.

In the case of `O=[N+]([O-])c1cccc(N=Cc2ccccc2)c1`, the growth was 111% in assay [1]; 99.9% in assay [2]; 113% in [3]; 105% in assay [4]; 119% in assay [5]; 95.7% in assay [6]. The growth was 88.2% in [7]; 99.8% in [20]; 105% in assay [8]; 118% in assay [9]; 117% in assay [10]; 95.8% in assay [11]. The growth was 119% in assay [12]; 106% in [13]; 105% in assay [14]; 105% in assay [15]; 96.5% in [16]; 99.5% in [17]. The growth was 102% in assay [18] and 106% in assay [19].

For `COC(=O)C(Cc1cn(C(C)=O)c2ccccc12)P(=O)(OC)OC` (stereo not given), the growth in assay [1] was 98.5%; in assay [2], 91.5%; in assay [3], 101%; in assay [4], 93.3%; in assay [5], 98.1%; in [6], 98.8%. Besides, the growth was 103% in assay [7]; 105% in [8]; 105% in assay [9]; 109% in [10]; 102% in assay [11]; 96.1% in assay [12]. Besides, the growth in [13] is 97.9%; in assay [14] it was 116%; in assay [15] it was 96.3%; in assay [16], 97.1%; in assay [17], 97.3%; in [18] it was 110%. Also, in assay [19], the growth was 91.9%.

For the compound `O=C(N=C1C(=O)C2(CCCCC2)C2(N=C(c3ccccc3)OC2=O)C12CCCCC2)c1ccccc1` (stereo not given), the growth in assay [1] is 66.9%; in assay [2], 70.2%; in assay [3], 96%; in assay [4], 96.8%; in assay [5], 69.5%; in [6], 41.7%. In addition, the growth in [7] was 37.9%; in assay [8] it was 77.7%; in assay [9] it was 94%; in assay [10], 79%; in [11], 54.4%; in assay [12] it was 77.6%. Moreover, the growth was 74.4% in assay [13]; 69.5% in assay [14]; 77.8% in [15]; 77.3% in assay [16]; 82.3% in assay [17]; 67.7% in assay [18]. The growth in assay [19] is 78%.

On to `CN1C2C=CC(=O)C1C1C(=O)N(c3ccccc3)C(=O)C12` (stereo not given), for which the growth in assay [1] was 96.7%; in [2], 105%; in [3] it was 98.4%; in [4], 91.2%; in assay [5] it was 80.6%; in [6], 32.3%. In addition, the growth in [7] was -8.8% (active); in assay [20], 106%; in assay [8], 93.5%; in assay [9] it was 99.9%; in assay [10], 37.3%; in assay [11], 40.8%. For the same compound, the growth is 82.5% in [12]; 93.9% in assay [13]; 59.1% in assay [14]; 74.1% in assay [15]; 99% in assay [16]; 66.5% in [17]. In addition, the growth in [18] is 81.8%; in assay [19] it was 105%.

`Nc1[nH][nH]c(=O)c1N=Nc1ccccc1`: the growth was 98.7% and 99% in assay [1]; 106% and 91.8% in assay [2]; 129% and 102% in assay [3]; 104% and 105% in [4]; 99.8% and 117% in assay [5]; 101% in assay [6]. Further, the growth in [7] was 88.9% and 79.1%; in assay [8], 113% and 109%; in [9], 107% and 112%; in [10] it was 109% and 111%; in assay [11], 137% and 92.5%; in assay [12], 128% and 115%. Besides, the growth in assay [13] is 93.8% and 119%; in assay [14] it was 123% and 107%; in assay [15], 103% and 114%; in [16] it was 111% and 114%; in [17] it was 102% and 106%; in assay [18] it was 109%. In addition, the growth in [19] was 102% and 112%.
